HSD17B inh: inhibitors of human HSD17B10 dehydrogenase. Potency, µM (series often up to 57.1 µM), for inactives: at the highest dose activity change, negative = inhibition, usual class: inhibitors. Q99714. recombinant HSD17B10, NADH fluorescence kinetic. actives 7.6% (n = 75,000);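 note: the protocol describes HADH2 (HSD17B10) and not the HSD17B4 of the title; potency is the fitted concentration of half-maximal effect; % is set by controls: 0 for no effect and ±100 for the full control effect; nearly all actives have a fitted effect of over 70% in size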
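20 nM HADH2, pH 9.0 Tris/Tween; cpd preinc 15 min RT; start w/ 1 mM NAD+ + 90 uM b-hydroxybutyryl-CoA; kinetic fluor ex360/em450 q30s x 4 min; delta last-first.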
A350 fluor: compound fluoresces in the Alexa 350 spectral region | Compound autofluorescence, 340/450 nm, Alexa 350 dye-equivalents; active compounds read high | max dye-equivalent concentration, M | actives 11% (n = 59,000); in the data active = max dye-equivalent concentration above about 10 nM; inconclusive = mostly about 1.1 nM to 9.6 nM
4-MU autofl: 4-MU region autofluorescence | compound autofluorescence, 340/450 nm, 4-MU equivalents; active compounds read high | max dye-equivalent concentration, M | actives 11% (n = 59,000); in the data active = max dye-equivalent concentration above about 10 nM; inconclusive = mostly about 1.1 nM to 9.6 nM
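Intrinsic fluorescence at 340/450 nm (ex/em) was read after 15 min at room temperature in pH 8.0, 100 mM Tris. Each compound concentration expressed as 4-MU-equivalent concentration from a six-point 4-MU standard series on each plate.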
HADH2 inh: blocks human hydroxyacyl-CoA dehydrogenase type II; Q99714; recombinant HADH2, NADH fluorescence, beta-hydroxybutyryl-CoA; Potency, µM (doses to about 57.1 µM), inactives show at the top dose activity change, negative = inhibition, most hits filed as inhibitors; actives 3.4% (n = 73,000); AID 886; note: potency is the fitted concentration of half-maximal effect; % is set by controls: 0 for no effect and ±100 for the full control effect; nearly all actives have a fitted effect of over 60% in size
Target sequence (Q99714 whole entry, looked up, one chain of several): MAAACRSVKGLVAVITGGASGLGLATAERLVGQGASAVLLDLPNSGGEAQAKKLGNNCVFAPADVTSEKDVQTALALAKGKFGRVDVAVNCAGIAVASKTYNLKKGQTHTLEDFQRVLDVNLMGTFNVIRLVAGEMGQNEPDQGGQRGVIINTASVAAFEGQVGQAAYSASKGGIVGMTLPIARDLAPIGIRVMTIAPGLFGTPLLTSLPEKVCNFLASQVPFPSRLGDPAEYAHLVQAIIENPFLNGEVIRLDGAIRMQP
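Read-out: 360 nm excitation, 450 nm emission, kinetic over 4 min. Conditions: His-tagged human HADH2 20 nM, pH 9.0 Tris with Tween-20, 1 mM NAD+, 90 uM beta-hydroxybutyryl-CoA.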
AID923: qHTS Assay for Allosteric/Competitive Inhibitors of Caspase-1: Spectroscopic Profiling in AFC Spectral Region; compound fluorescence, AFC spectral region (405/520 nm); Potency, µM (titrated, usually from 57.5 µM), inactives show at the highest dose fluorescence increase, actives largely listed as activators; actives 1.1% (n = 75,000); note: potency is the fitted concentration of half-maximal effect; 0% is about no effect
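Compound autofluorescence profiled at 405 nm ex/520 nm em during kinetic caspase 1 run (50 nM enzyme, 5 uM Ac-WEHD-AFC, HEPES pH 7.5, 10 mM DTT). Titration up to 57 uM; baseline from regression intercept, normalized to AFC standard curve.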
GBA activity: alters purified human glucocerebrosidase activity. P04062. purified enzyme, resorufin glucoside fluorescence (screen aimed at inhibitors), 20 min. Potency, µM. actives 1.1% (n = 48,000). AID 360; in the data active = potency below about 15 µM; inconclusive = mostly about 16 µM to 33 µM;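 note: potency is the fitted concentration of half-maximal effect; the screen sought inhibitors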
Target sequence (P04062 whole entry, looked up): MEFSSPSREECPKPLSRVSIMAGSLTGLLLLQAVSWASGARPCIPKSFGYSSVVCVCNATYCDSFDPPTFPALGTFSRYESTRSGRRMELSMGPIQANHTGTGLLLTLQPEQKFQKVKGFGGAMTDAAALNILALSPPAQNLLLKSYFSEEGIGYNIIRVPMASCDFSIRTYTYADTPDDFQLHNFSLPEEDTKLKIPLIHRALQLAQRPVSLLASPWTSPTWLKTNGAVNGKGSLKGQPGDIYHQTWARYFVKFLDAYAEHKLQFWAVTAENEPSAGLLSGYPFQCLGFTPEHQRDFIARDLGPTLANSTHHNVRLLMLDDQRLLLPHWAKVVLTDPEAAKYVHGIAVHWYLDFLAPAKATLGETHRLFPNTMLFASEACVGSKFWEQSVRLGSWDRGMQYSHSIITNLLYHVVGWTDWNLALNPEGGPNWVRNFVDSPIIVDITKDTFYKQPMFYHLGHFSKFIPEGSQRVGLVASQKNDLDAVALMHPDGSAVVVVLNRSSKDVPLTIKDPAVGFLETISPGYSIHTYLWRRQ
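Normal human glucocerebrosidase (0.2 nM final) was assayed with resorufin β-D-glucopyranoside (30 uM final) in 50mM citric acid/KH2PO4, 10mM sodium taurocholate, 0.01% tween-20, pH 5.9. Compounds were titrated; fluorescence (Ex 548, Em 600) read after 20 min at RT.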
Starred values were filed as active, the others as inactive; i = inactive; ? = inconclusive; nt = no result given; [ ] = dose if it differs, or a comment. Rows were chosen to be rich in hits. Some 13% of all compounds tested hit in one or more screens of this group. Unless noted, calls come from the whole dose curve; as a rule, active = well fitted curve in the direction sought with a large enough effect; inconclusive = small, poorly fitted or top-dose-only effect, or another doubt; inactive = no such curve, though single readings can be large; an effect the other way counts as inactive or inconclusive.

SMILES | HSD17B inh | A350 fluor | 4-MU autofl | HADH2 inh | AID923 | GBA activity
O=C(CCNC(=O)c1ccc(Br)o1)NCc1ccccc1Cl | 2% | i | i | -3% | 1% | nt
O[C@@H](c1cc(-c2ccccc2)nc2c1ccc1ccccc12)[C@@H]1CCCCN1 | -3%[11.4 µM] | 2.3e-08M* | 2.5e-08M* | 22%[11.4 µM] | -1%[11.5 µM] | nt
O=C(CCCc1c[nH]c2ccccc12)N1CCN(c2ccc(N3CCOCC3)nn2)CC1 | 25µM* | nt | nt | ? | 9% | nt
CCOC(=O)/C(C#N)=C1\Nc2ccccc2N=C1N(CC(C)C)CC(C)C | nt | 2.4e-08M* | 1.9e-08M* | nt | nt | nt
CCCCc1cc2c(c(NC(=O)CC)n1)c(=O)oc1ccccc12 | 32µM* | 1.6e-08M* | 1.7e-08M* | 16% | -1% | >15
CN(C)CCCO[C@H]1[C@@H]2OC(C)(C)O[C@@H]2O[C@@H]1[C@H](O)CO | -1%[25.6 µM] | i | i | 3%[25.6 µM] | 0%[25.7 µM] | nt
C/C(=N\O)c1ccc2c3c([nH]c2c1)CCCC3 | 25µM* | nt | nt | 32µM* | 1% | nt
COc1ccc(O[C@H]2C=C[C@@H](c3ccccc3)O[C@H]2COC(=O)CC/C(C)=N\OC[C@@H](O)[C@H]2O[C@H]3OC(C)(C)O[C@H]3[C@@H]2O)cc1 | -5%[11.4 µM] | nt | nt | 3%[11.4 µM] | -1%[11.5 µM] | nt
C=CCNc1ncnc2c1[nH]c1ccccc12 | 32µM* | 2.9e-08M* | 2.6e-08M* | 12% | 1% | i
CCOC(=O)c1[nH]c2ccc(OC)cc2c1NC(=O)CN1CCC2(CC1)OCCO2 | 25µM* | 6.2e-08M* | 1.6e-07M* | ? | -1% | >77
COCCN=C1OC(=O)N2C(=O)C3=C4C(C[C@H]5C(=O)N(CC(=O)OC)C(=O)[C@H]5[C@H]4[C@@]12Cc1ccccc1)[C@H]1C(=O)N(CC(=O)OC)C(=O)[C@H]1[C@H]3C (stereo partly drawn) | 15% | nt | nt | nt | 4% | nt
CC(=O)O[C@@H]1C[C@]2(C)[C@H](C[C@@H](O)[C@H]3[C@@]4(C)CC[C@@H](O)[C@@H](C)[C@@H]4CC[C@@]32C)/C1=C(\CCC=C(C)C)C(=O)O | 3% | i | i | 2% | 0% | nt
CCOc1ccc(C(=O)Nc2ccc(Cl)cn2)cc1Cl | -4% | i | i | 4% | -1% | >77
COC(=O)Cn1c(C(=O)N2CCCC2)cc2c1C[C@H]1CN(C(=O)c3ccccc3)[C@@](Cc3ccccc3)(C(=O)OC)[C@@H]21 | 16% | nt | nt | 7% | 3% | nt
Cc1nc2sc(C#N)c(N)c2c2c1CCCC2 | nt | 4.1e-07M* | 3.7e-07M* | nt | nt | nt
O=C(O)C1CCN(C(=O)COc2ccc3c4c(c(=O)oc3c2)CCC4)CC1 | 32µM* | 2.7e-07M* | 2.1e-07M* | 32µM* | 9% | >77
c1ccc2c(c1)NC1(CCCC1)n1c-2nc2ccccc21 | 25µM* | 4.5e-06M* | 4.2e-06M* | ? | 19% | nt
O=C(OC1Cc2c(O)cc(O)cc2OC1c1cc(O)c(O)c(O)c1-c1c(C2Oc3cc(O)cc(O)c3CC2O)cc(O)c(O)c1O)c1cc(O)c(O)c(O)c1 (stereo not drawn) | 5µM* | nt | nt | nt | -5% | nt
C[C@@H]1C(=O)N(C)C(=O)c2nc[nH]c21 | 3% | i | i | 7% | 1% | nt
O[C@@H](c1cc([C@@]23C[C@H]4CC[C@@H]2C[C@H](C4)C3)nc2c(Cl)cc(Cl)cc12)[C@@H]1CCCCN1 | 9%[11.4 µM] | i | i | 11%[11.4 µM] | -5%[11.5 µM] | nt
O=C1C2C3C=CC(C3)C2C(=O)N1c1cccc(-c2nc3ccccc3o2)c1 (stereo not drawn) | 32µM* | nt | nt | ? | 1% | nt
CC(=O)OC[C@@H]1O[C@H](C/C=N\OC[C@@H](C)[C@H](OCc2ccccc2)C(C)C)C=C[C@@H]1OC(C)=O | 3%[11.4 µM] | nt | nt | 5%[11.4 µM] | 0%[11.5 µM] | nt
CCc1ccc2nc(NC3=NCN(CCCN4CCOCC4)CN3)nc(C)c2c1 | 4% | ? | ? | 6% | 1% | ?
CC(=Nc1cccc(O)c1)c1sc2ccccc2c1O | nt | 1.1e-08M* | ? | nt | nt | nt
COc1cc(=O)n(C)c2c(OCC(O)C(C)(C)O)cccc12 (stereo not drawn) | -3% | nt | nt | nt | 1% | nt
SMILES | HSD17B inh | A350 fluor | 4-MU autofl | HADH2 inh | AID923 | GBA activity
[N-]=[N+]=NC[C@@H]1O[C@@H](n2cnc3c(N)ncnc32)[C@@H]2O[C@@H]21 | -2%[11.4 µM] | i | i | 7%[11.4 µM] | 1%[11.5 µM] | nt
O=C(/C=C/Nc1ccc(F)c(Cl)c1)c1ccco1 | 20µM* | ? | ? | -14% | 5% | >77
O=C(O)c1ccc(COCC(F)(F)C(F)F)o1 | nt | 1.3e-07M* | 1.1e-07M* | nt | nt | nt
N#Cc1sc2nc3c(c(-c4cccnc4)c2c1N)CCC3 | -7% | ? | ? | -3% | 2% | >77
c1ccc(-c2nc3ccccc3nc2N2CCOCC2)cc1 | ? | 2.4e-07M* | 2e-07M* | -8% | 12% | >77
CCOC(=O)N/N=C1/C[C@@H](O)[C@@H](O)[C@@H]2[C@@H]3C(=O)N(c4cccc(Oc5ccccc5)c4)C(=O)[C@H]3CC[C@@H]12 | 1%[11.4 µM] | nt | nt | 3%[11.4 µM] | 0%[11.5 µM] | nt
CCc1ccc2[nH]c(=O)c(CN(CCN3CCOCC3)C(=O)Nc3ccccc3F)cc2c1 | -10% | i | i | 19% | 0% | nt
COc1ccccc1-c1ccc(C(=O)O)o1 | 32µM* | ? | i | 25µM* | -1% | >77
c1ccc(-n2nnnc2SCc2cn3cccnc3n2)cc1 | 32µM* | 1.4e-07M* | 1e-07M* | 25µM* | -1% | >77
COc1ccccc1-c1cc(=O)c2cc(O)ccc2o1 | 4% | i | i | -2% | -1% | nt
CCOC(=O)c1cc(C(C)=O)c(=O)n(C)c1N | ? | 1.6e-08M* | 1.6e-08M* | -14% | -1% | >77
COc1nc2ccc(C)cc2cc1-c1noc(-c2cccnc2)n1 | -25% | 3.8e-08M* | 3.4e-08M* | -9% | 0% | >77
CCOCCCNc1ncnc2c1[nH]c1ccccc12 | ? | ? | i | 1% | 0% | >77
COc1ccc(-c2noc(-c3ccccc3F)n2)cc1 | 5% | nt | nt | 15% | -1% | nt
COc1ccccc1NC(=O)N(CCCN1CCOCC1)Cc1cc2cc3c(cc2[nH]c1=O)OCO3 | ? | 1.7e-07M* | 2.1e-07M* | ? | 4% | ?
COc1ccc(S(=O)(=O)N(C)CC(=O)O)cc1C | 3% | nt | nt | -7% | 0% | nt
COC(=O)CSC1=NS(=O)(=O)c2ccccc21 | -26% | nt | nt | 20µM* | 2% | nt
CCN(CC)c1cccc(O)c1 | 4% | nt | nt | -1% | 5% | nt
N#Cc1nc(-c2ccco2)oc1NCc1ccco1 | 32µM* | ? | i | ? | 0% | >77
Cc1cc(=O)oc(C)c1C(=O)NCC(C)C | nt | 3.4e-08M* | 3e-08M* | nt | nt | nt
NCCOC[C@H](N)C(=O)O | 6%[11.4 µM] | i | i | -5%[11.4 µM] | 1%[11.5 µM] | nt
NCCCCCCNS(=O)(=O)c1ccc2c(Cl)cccc2c1 | -2% | nt | nt | 9% | -1% | nt
c1ccc2c(c1)[nH]c1c(NCC3CCCO3)ncnc12 (stereo not drawn) | 32µM* | ? | ? | 9% | 1% | >77

Screens deposited in PubChem BioAssay by National Center for Advancing Translational Sciences (NCATS).
